Measurements as given in PubChem BioAssay (Tox21).
Records with an inconclusive call do not appear. The source made the active and inactive calls. Unless noted, the call rests on the fitted dose curve; in most records, active means well fitted curve in the direction sought with a large enough effect in the repeat runs; inconclusive means weak or mixed curves; inactive means no such curve, though single readings can be large; an effect the other way counts as inactive or inconclusive.

Legend:
[1] = qHTS assay to identify aromatase inhibitors - cell viability counter screen (AID 743084);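 further: cells stimulated with testosterone during compound exposure; nearly all actives have a fitted effect of over 55% in size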
[2] = target: Aryl hydrocarbon receptor (Homo sapiens) (UniProt P35869); assay: qHTS assay to identify small molecule that activate the aryl hydrocarbon receptor (AhR) signaling pathway (AID 743085);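 further: HG2L7.5c1 human HepG2 liver cells with stably integrated DRE-driven firefly reporter; series mostly up to about 70 µM; nearly all actives have a fitted effect of over 15% in size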
Procedure, shortened: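 Steps: seed HepG2-AhR-luc cells; allow 5 h at 37C; pin-transfer test compound or vehicle; incubate 24 h at 37C; add viability dye (30 min, 37C) and read fluorescence; add luciferase substrate (30 min, RT) and read luminescence.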

[3] = qHTS assay to identify small molecule that activate the aryl hydrocarbon receptor (AhR) signaling pathway - cell viability counter screen (AID 743086);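 further: HepG2 liver cells carrying the AhR DRE luciferase reporter; series mostly up to about 70 µM; nearly all actives have a fitted effect of over 45% in size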
Procedure, shortened: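 Cytotoxicity counter screen: CellTiter-Fluor signal (30 min, 37 C) in 4000 HepG2 cells/well carrying the DRE-luciferase reporter, following 24 h compound exposure at 37 C.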

[4] = target: Peroxisome proliferator-activated receptor gamma (Homo sapiens) (UniProt P37231); assay: qHTS assay to identify small molecule agonists of the peroxisome proliferator-activated receptor gamma (PPARg) signaling pathway (AID 743094; active means well fitted activation curve with a large enough effect in the signal ratio in the repeat runs, not every such curve was filed as active; the % refers to the signal ratio)
Procedure, shortened: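 Fluorescence-based beta-lactamase readout in HEK293H PPARg UAS-bla cells after 17 h compound exposure (37C) and 1 h B/G FRET substrate incubation at room temperature.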

[5] = target: Peroxisome proliferator-activated receptor gamma (Homo sapiens) (UniProt P37231); assay: qHTS assay to identify small molecule antagonists of the peroxisome proliferator-activated receptor gamma (PPARg) signaling pathway (AID 743191; calls by dose curve; further: series mostly up to about 63 µM; nearly all actives have a fitted effect of over 30% in size)
Procedure, shortened: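 Beta-lactamase reporter under UAS control in HEK293H PPARg-bla cells; compound treatment 17 h at 37C. Read-out: fluorescence intensity after 1 h room-temperature incubation with LiveBLAzer B/G FRET substrate.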

[6] = qHTS assay to identify small molecule antagonists of the peroxisome proliferator-activated receptor gamma (PPARg) signaling pathway - cell viability counter screen (AID 743194); further: nearly all actives have a fitted effect of over 55% in size
Procedure, shortened: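 Viability was measured as CellTiter-Glo luminescence in GeneBLAzer PPARg UAS-bla HEK293H cells. These cells had been exposed 17 h at 37 C to compounds together with rosiglitazone at 50 nM final, with the beta-lactamase readout taken in the same wells.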

[7] = qHTS assay for small molecule agonists of the antioxidant response element (ARE) signaling pathway (AID 743202; active means well fitted activation curve with a large enough effect in the signal ratio in the repeat runs, not every such curve was filed as active; the % refers to the signal ratio)
Procedure, shortened: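 Beta-lactamase reporter activity, read as fluorescence intensity, reflects ARE/Nrf2 pathway induction in HepG2 cells after 16 h compound exposure at 37 C; substrate loading was 2 h at room temperature.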

[8] = qHTS assay for small molecule agonists of the antioxidant response element (ARE) signaling pathway - cell viability counter screen (AID 743203; calls by dose curve; further: nearly all actives have a fitted effect of over 55% in size)
Procedure, shortened: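 Parallel cytotoxicity read-out for the ARE-bla screen: HepG2 reporter cells, 16 hrs with compounds, then CellTiter-Glo luminescence.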

[9] = qHTS assay for small molecule activators of the heat shock response signaling pathway - cell viability counter screen (AID 743209); further: nearly all actives have a fitted effect of over 50% in size
Procedure, shortened: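 To flag cytotoxic compounds, HSE-bla HeLa cells plated at 1500 cells/well were dosed for 5 h at 37 C, followed by the reporter FRET read and then CellTiter-Glo, with luminescence recorded 30 min after reagent addition.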

[10] = qHTS assay for small molecule activators of the heat shock response signaling pathway (AID 743210; active means well fitted activation curve with a large enough effect in the signal ratio in the repeat runs, with a control signal flat, not every such curve was filed as active; the % refers to the signal ratio;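 further: HeLa cells with beta-lactamase reporter driven by heat shock elements; series mostly up to about 63 µM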)
Procedure, shortened: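 Fluorescence from a cleaved B/G FRET substrate (2.5 h, room temp) reports HSE-driven beta-lactamase in HeLa cells treated 5 h at 37 C with DMSO-dissolved compounds.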

Measured: Potency

Chain of Peroxisome proliferator-activated receptor gamma (Homo sapiens) (P37231 whole entry, looked up): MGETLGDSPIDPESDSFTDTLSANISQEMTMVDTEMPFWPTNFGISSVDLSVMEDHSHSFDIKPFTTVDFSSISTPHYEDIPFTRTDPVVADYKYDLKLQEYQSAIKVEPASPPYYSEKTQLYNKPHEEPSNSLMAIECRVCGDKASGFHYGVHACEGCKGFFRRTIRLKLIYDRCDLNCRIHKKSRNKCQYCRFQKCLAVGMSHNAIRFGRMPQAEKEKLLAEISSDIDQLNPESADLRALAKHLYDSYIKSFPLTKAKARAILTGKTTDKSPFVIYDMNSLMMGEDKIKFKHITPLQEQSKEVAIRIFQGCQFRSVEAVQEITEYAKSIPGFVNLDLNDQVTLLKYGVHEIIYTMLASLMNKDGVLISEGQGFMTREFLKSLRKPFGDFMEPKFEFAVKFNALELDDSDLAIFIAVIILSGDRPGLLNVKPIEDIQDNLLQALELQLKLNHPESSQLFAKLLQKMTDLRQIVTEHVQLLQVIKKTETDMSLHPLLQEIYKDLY
Chain of Aryl hydrocarbon receptor (Homo sapiens) (P35869 whole entry, looked up): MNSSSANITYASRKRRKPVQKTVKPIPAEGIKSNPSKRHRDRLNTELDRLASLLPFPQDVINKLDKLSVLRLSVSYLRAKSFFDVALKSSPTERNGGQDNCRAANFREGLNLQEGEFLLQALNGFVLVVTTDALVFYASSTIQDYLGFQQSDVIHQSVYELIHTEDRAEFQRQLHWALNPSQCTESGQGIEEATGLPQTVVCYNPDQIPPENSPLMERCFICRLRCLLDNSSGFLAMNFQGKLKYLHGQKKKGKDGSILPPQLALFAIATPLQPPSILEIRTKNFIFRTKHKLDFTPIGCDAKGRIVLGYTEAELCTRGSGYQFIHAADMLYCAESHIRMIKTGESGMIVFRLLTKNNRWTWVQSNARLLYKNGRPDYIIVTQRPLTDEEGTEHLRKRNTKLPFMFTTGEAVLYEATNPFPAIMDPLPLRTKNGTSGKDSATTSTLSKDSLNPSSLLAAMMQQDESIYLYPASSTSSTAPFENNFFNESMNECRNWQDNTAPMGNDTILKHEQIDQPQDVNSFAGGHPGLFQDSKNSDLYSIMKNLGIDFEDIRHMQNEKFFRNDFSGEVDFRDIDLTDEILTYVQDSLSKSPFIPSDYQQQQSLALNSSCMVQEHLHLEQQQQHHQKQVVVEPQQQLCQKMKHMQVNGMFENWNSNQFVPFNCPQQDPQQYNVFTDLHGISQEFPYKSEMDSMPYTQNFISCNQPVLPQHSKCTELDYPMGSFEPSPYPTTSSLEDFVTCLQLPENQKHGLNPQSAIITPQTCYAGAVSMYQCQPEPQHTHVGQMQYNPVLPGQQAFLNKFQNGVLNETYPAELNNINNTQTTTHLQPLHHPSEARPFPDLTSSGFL

O=C(OCCOCCOCCOC(=O)c1ccccc1)c1ccccc1
inactive: all assays above

C=C[Si]1(C)O[Si](C)(C=C)O[Si](C)(C=C)O[Si](C)(C=C)O1 (configuration not stated)
not listed: [9] | [10]
inactive: all other assays above

CCCOC(C)=O
inactive: all assays above

CCCN(C1CCN(C(=O)C2CCNCC2)CC1)[C@@H]1CCc2ccc(OC)cc2C1
not listed: [7] | [8]
inactive: all other assays above

CC(=O)OCC(=O)[C@@]1(O)CC[C@H]2[C@@H]3CCC4=CC(=O)C=C[C@]4(C)[C@@]3(F)[C@@H](O)C[C@@]21C
not listed: [9]
inactive: all other assays above

O=C1C=CCCC1
inactive: all assays above

CCCc1ccc(OC)cc1
inactive: all assays above

Nc1cccc2c(=O)[nH][nH]c(=O)c12
not listed: [9]
inactive: all other assays above

CCCCOC(=O)CC#N
not listed: [7] | [10]
inactive: all other assays above

C=C(C)C(=O)OCCCCCCCCCCOC(=O)C(=C)C
not listed: [10]
inactive: all other assays above

COC(=O)C(C)(C)C
inactive: all assays above

CCC(C)CCCC(C)(C)O (configuration not stated)
inactive: all assays above

CCCC(=O)OCc1ccccc1
inactive: all assays above

O=C(c1ccc(Cl)cc1)c1ccc(Cl)cc1
not listed: [10]
inactive: all other assays above

CCCCCCCCCCCCCCCCC(=O)O
not listed: [8]
inactive: all other assays above

CCCC1CCOC(C)S1 (configuration not stated)
inactive: all assays above

O=C(O)c1ccccc1[N+](=O)[O-]
not listed: [7]
inactive: all other assays above

CCCCCCOC(=O)c1ccccc1
not listed: [7]
inactive: all other assays above

CC(C)CCCCCOC(=O)CS
not listed: [7]
inactive: all other assays above

C[Si](C)(C)O[Si](C)(C)O[Si](C)(C)C
inactive: all assays above

CCCCCCCCS
inactive: all assays above

O=[N+]([O-])c1ccc(Cl)cc1Cl
not listed: [7]
inactive: all other assays above

COC(=O)c1cc(Cl)ccc1[N+](=O)[O-]
inactive: all assays above

CO[C@@H]1COCC[C@@H]1N[C@@H]1CC[C@@](C(=O)N2CCc3ncc(C(F)(F)F)cc3C2)(C(C)C)C1
inactive: all assays above

O=C1CCCN1CCO
not listed: [7] | [8] | [10]
inactive: all other assays above
